Bioassay records deposited in PubChem by The Scripps Research Institute Molecular Screening Center.
DAX1 inh-1: blocks DAX1 repression of SF-1 activated StAR promoter; HEK293T StAR-luciferase reporter, SF-1/DAX-1 repression relief; inhibition, % at 6.8 µM; 370,000 compounds, 1.1% hits; AID 652010;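 active = inhibition above the mean over all tested compounds plus 3 SD, cut at about 3.6% in these data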;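 also: 0% = DAX-1 cells with DMSO and 100% = cells lacking DAX-1 with DMSO; higher inhibition means more luminescence from relief of DAX-1 repression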
hcDAF12 agonist: activators of H. contortus DAF-12 nuclear receptor | HEK293 hcDAF-12 lit1-tk-luc reporter, luminescence; 0% DMSO, 100% Δ7-dafachronic acid | activation, % at 6.8 µM | 370,000 compounds, 1.4% hits;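 active = activation above the mean of all tested compounds plus 3 SD, cut at about 5.5% in these data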;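 also: 100% = response to 3 µM Δ7-dafachronic acid high control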
hgDAF12 agonist: hgDAF-12 agonism, primary luciferase screen. HEK293 GAL4-hgDAF12 UAS-luciferase reporter, agonist luminescence; normalized to butyrate control. activation, % at 6.8 µM. 370,000 compounds, 1.8% hits. AID 687014;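 active = activation above a cutoff set at the mean of all screened compounds plus 3 SD, cut at about 10% in these data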;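 also: 0% = DMSO wells and 100% = sodium butyrate wells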
DAX1 inh-2: inhibits human nuclear receptor DAX1; P51843; HEK293 Gal4-DAX1 luciferase reporter, luminescence; inhibition, % at 6.75 µM; 340,000 compounds, 0.99% hits; AID 504766;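 active = inhibition above the mean over all tested compounds plus 3 SD, cut at about 4.2% in these data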;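 also: 0% = DAX1-transfected cells with DMSO and 100% = empty-vector control cells with DMSO; inhibition shows as a rise in luminescence from relieved DAX1 repression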
AHR activator: activators of human aryl hydrocarbon receptor | P35869 | AHR-responsive luciferase reporter cells, luminescence | activation, % at 5 µM | 320,000 compounds, 2.5% hits; in the data active = activation above about 47%;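 also: 0% = vehicle wells and 100% = reference agonist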
ssDAF12 agonist: S. stercoralis DAF-12 activation, primary screen; 370,000 compounds, 1% hits; activation, % at 6.8 µM; AID 652126; HEK293 ssDAF-12/GRIP1 lit1-tk-luc reporter, luminescence; % of 3 µM dafachronic acid response;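 active = activation above the mean over all tested compounds plus 3 SD, cut at about 0.9% in these data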;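 also: 0% = DMSO-only wells and 100% = 3 µM delta7-dafachronic acid wells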
LXR ag: counter-screen for hcDAF-12 agonists: agonists of human LXR-beta. activation, % at 6.8 µM. shares compounds with hcDAF12 agonist. HEK293 Gal4-LXR tk-luc reporter, luminescence, 24 h; normalized: DMSO 0%, positive control 100%. 3,400 tested, under 10 active;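 active = mean percent activation of the reporter above a cutoff set as the average over tested compounds plus their standard deviation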
Target sequence (P55055 whole entry, looked up, the tested form may be a part): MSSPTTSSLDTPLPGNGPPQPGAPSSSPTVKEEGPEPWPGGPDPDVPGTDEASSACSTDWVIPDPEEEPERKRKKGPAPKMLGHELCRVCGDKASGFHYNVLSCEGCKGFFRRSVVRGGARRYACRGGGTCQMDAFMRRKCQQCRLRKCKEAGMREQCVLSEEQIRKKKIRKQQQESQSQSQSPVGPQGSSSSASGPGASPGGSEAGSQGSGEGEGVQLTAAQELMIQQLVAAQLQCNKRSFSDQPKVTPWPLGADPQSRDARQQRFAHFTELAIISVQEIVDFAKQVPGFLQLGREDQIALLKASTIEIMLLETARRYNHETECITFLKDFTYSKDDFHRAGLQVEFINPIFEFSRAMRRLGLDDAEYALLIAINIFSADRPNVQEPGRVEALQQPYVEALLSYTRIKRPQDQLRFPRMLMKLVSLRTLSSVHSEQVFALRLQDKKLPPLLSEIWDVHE
hcDAF12 ag: hcDAF-12 agonism, confirmation assay. 3,400 compounds, 61% hits. shares compounds with hcDAF12 agonist. AID 743032. HEK293 hcDAF-12 lit1-tk-luc reporter, luminescence; % of Δ7-dafachronic acid response. activation, % at 6.8 µM;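 active = mean activation across triplicate tests above the threshold derived from the earlier primary screen, cut at about 5.5% in these data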;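 also: 0% = DMSO only wells and 100% = 3 µM Δ7-dafachronic acid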
Numbers without * were called inactive; nt = no result given. Only some compounds are listed: those with a hit (about 5.7% of all), similar ones and a draw of the others.

SMILES	DAX1 inh-1	hcDAF12 agonist	hgDAF12 agonist	DAX1 inh-2	AHR activator	ssDAF12 agonist	LXR ag	hcDAF12 ag
COc1cccc(/C=N/NC(=O)c2ccoc2C)c1	2	7.2*	11*	3	15	0	1	5
COc1ccc2c(c1OC)C(=O)N1c3ccccc3SC21 (stereo not given)	2	8.8*	12*	2	41	1	1	7.5*
O=C(NN1CCN(Cc2ccccc2Cl)CC1)c1ccc(Br)cc1	-1	-2	-1	-1	-1	-1	nt	nt
COc1ccc(CNCc2cc3c(cc2[N+](=O)[O-])OCO3)cc1	1	9.4*	3	0	24	1	0	0
CC(=O)N1c2ccccc2C(C)=NCC1C(=O)NC1CCCCC1 (stereo not given)	-1	2	0	nt	nt	-1	nt	nt
CCOC(=O)C1(C)CCCN(C(=O)c2ccc3c(c2)OCO3)C1 (stereo not given)	-1	0	-1	nt	nt	0	nt	nt
Cc1nc2c(Br)cc(Br)cc2c(=O)n1-c1ccccc1NC1OCC(O)C(O)C1O (stereo not given)	-3	0	-1	-2	nt	-1	nt	nt
Cc1ccc(C)c(S(=O)(=O)Nc2ccc(O)c3ccccc23)c1	-1	8.0*	-4	-2	12	-1	0	3
COc1cccc(CC(=O)N2CCC(n3nccc3NC(=O)C3CCOC3)CC2)c1 (stereo not given)	1	6.9*	4	0	8	0	0	5
COc1ccc(NS(=O)(=O)c2cccc(C(=O)NCC(c3ccc(OC)cc3)N3CCCCC3)c2)cc1 (stereo not given)	2	0	-3	0	nt	-1	nt	nt
Cc1ncc(CO)c(CO)c1O	0	-1	3	0	-2	-1	nt	nt
CN1CCN(C2=C(Cl)C(=O)N(CCc3ccccc3)C2=O)CC1	1	0	6	0	1	-1	nt	nt
CC(C)CCNC(=O)C(=O)NCCC1=CCCCC1	0	6.7*	4	-1	2	0	0	2
CC1CCCCC1NS(=O)(=O)CCNC(=O)c1ccc2c(c1)OCO2 (stereo not given)	0	1	-2	-1	5	-1	nt	nt
CCC(C)Nc1nc(-c2c[nH]c3ccccc23)cs1 (stereo not given)	0	8.8*	7	1	37	1	0	5
CCOc1ccc(S(=O)(=O)N(C)CC(=O)NCc2ccccn2)cc1Cl	0	-2	-2	1	-1	-1	nt	nt
Cc1cc2ncc(-c3ncc(C(F)(F)F)cc3Cl)cn2n1	2	8.3*	12*	-2	22	1	1	6.7*
O=c1nc2s/c(=C\c3ccc(-c4ccccc4[N+](=O)[O-])o3)c(=O)n2nc1-c1ccccc1	0	6.9*	3	0	nt	0	0	3
Cc1cccc(NC(=O)Nc2ccc(Br)cc2)n1	0	7.6*	6	4	44	1.3*	1	6.2*
S=C(Nc1cccc(Cl)c1)N(CCCN1CCCC1)Cc1cccn1Cc1ccc(Cl)cc1	0	-1	1	2	0	-1	nt	nt
COc1cc(/C=N/NC(=O)c2nnn(-c3nonc3N)c2C(C)C)ccc1O	0	6.7*	12*	0	-1	-2	0	1
O=c1c2c(nc3nc(NCc4cccc5ccccc45)[nH]n13)CCC2	1	0	3	-1	2	0	nt	nt
CSCCC(NS(=O)(=O)c1ccccc1F)C(=O)NCc1ccncc1 (stereo not given)	0	1	2	1	-2	-1	nt	nt
Nc1cc(N)cc(-c2nc3ccccc3[nH]2)c1	1	8.9*	2	0	44	0	0	4
N#Cc1c(NC(=O)c2ccc([N+](=O)[O-])o2)sc2c1CCC2	0	8.1*	7	-2	4	1.0*	1	5
SMILES	DAX1 inh-1	hcDAF12 agonist	hgDAF12 agonist	DAX1 inh-2	AHR activator	ssDAF12 agonist	LXR ag	hcDAF12 ag
COCCCNC(=O)CCC(=O)NNc1nc2ccccc2c2nc(C)nn12	0	7.2*	1	1	1	0	0	3
Cc1sc2c(c1C)CN(CCN1CCOCC1)CN2C(=O)c1ccccc1	1	9.6*	9	2	36	1	0	6.0*
O=C1NCCCC1C(=O)N/N=C/c1ccccc1O (stereo not given)	0	7.5*	2	3	6	0	0	2
Cc1ccc(/C=N/Nc2cccc3cccnc23)c(O)c1	2	7.5*	7	0	60*	1	2	17*
O=C(Nc1nc2cc3c(cc2s1)OCCO3)c1ccco1	-8	-5	-12	-5	-10	-2	nt	nt
Cn1c(O)c(N=NC(=O)Cn2ccc(C(F)(F)F)n2)c2ccccc21	0	9.1*	2	-2	9	-1	0	0
COC(=O)/C=C(\C)N=Nc1c(O)[nH]c2ccccc12	0	7.3*	1	1	31	0	0	6.8*
Cc1cc(C)c2c(N)c(C(=O)Nc3ccc(C)c(C)c3)sc2n1	3	8.3*	10	8.0*	1	1.6*	2	9.5*
COC[C@H]1CCCN1c1ccc2c(c1)OCCCN(C1CC1)S2(=O)=O	1	-2	0	nt	nt	-1	nt	nt
COc1ccc(-c2cc(C(=O)Nc3cc(C)nn3-c3ccccc3)no2)cc1OC	0	0	-3	1	2	-2	nt	nt
COc1cc2c(cc1NC(=O)C1CCCO1)oc1ccccc12 (stereo not given)	3	12*	15*	1	15	2.3*	1	17*
Cc1ccc(NC2CCCN(C(=O)Cc3nonc3C)C2)cc1C (stereo not given)	-1	1	2	0	37	-1	nt	nt
COc1cccc(OCc2ccc(Cl)cc2)c1C#N	3	8.4*	12*	4.8*	1	1.7*	2	7.3*
O=C(NC(=S)N1CCCc2ccccc21)c1ccccc1	0	8.3*	8	1	32	1	0	9.2*
